Some test systems named below: HCT-15 colon; SNB-75 CNS; SNB-19 CNS; U251 CNS; PC-3 prostate; SK-MEL-5 melanoma; UACC-62 melanoma; LOX IMVI melanoma; SK-MEL-28 melanoma; SK-MEL-2 melanoma; EKVX NSCLC; SN12C renal; UO-31 renal; TK-10 renal; ACHN renal; CAKI-1 renal; A498 renal; CCRF-CEM leukemia; MOLT-4 leukemia.
Holding throughout (assay): NCI-60 one-dose screen, 48 h (100 = growth as untreated, 0 = no growth, -100 = all killed)
Common to all, as to settings: 10 µM unless noted

Data on eight compounds can be found in PubChem BioAssay (NCI).

Compounds without any hit were thinned out: in the full panel of roughly 83,000, 20% have a hit.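 The test compound was applied at a single concentration to cells in 96-well plates for 48 hours, and percent growth was recorded.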 A number with no mark means an inactive call. Activity calls are given as the source filed them. The calls were made as follows: active = growth percent below 10; inactive = the rest.

Regarding `COc1ccc(Cn2cc(C(=O)N=Nc3c(O)[nH]c4ccc(Br)cc34)nn2)cc1`, the growth is 105% with HCT-15 colon; 112% with SNB-75 CNS; 97.3% in the assay with SNB-19 CNS; 105% in the assay on U251 CNS; 99.8% in the assay with PC-3 prostate; 98.3% with SK-MEL-5 melanoma. Also, the growth in the assay with UACC-62 melanoma was 97.2%; in the assay with LOX IMVI melanoma, 107%; with SK-MEL-28 melanoma, 115%; in the assay with SK-MEL-2 melanoma, 98.1%; in the assay with EKVX NSCLC, 106%; with SN12C renal, 102%. Also, the growth with UO-31 renal is 91.5%; in the assay with TK-10 renal it was 97.6%; in the assay with ACHN renal it was 110%; with CAKI-1 renal, 97.7%; with A498 renal, 97.1%; with CCRF-CEM leukemia, 92.5%. The growth with MOLT-4 leukemia is 80.6%.

In the case of `O=C1Nc2ccccc2/C1=C/c1cccn1CCCCCCn1c2ccccc2c(=O)c2ccccc21`, the growth in the assay on HCT-15 colon was 23%; in the assay on SNB-75 CNS, 92.3%; in the assay with SNB-19 CNS it was 97.1%; with U251 CNS, 92.4%; in the assay on PC-3 prostate it was 40.1%; in the assay on SK-MEL-5 melanoma, 34.7%. In addition, the growth in the assay on UACC-62 melanoma was 50.3%; with LOX IMVI melanoma, 91.2%; in the assay on SK-MEL-28 melanoma it was 111%; in the assay on SK-MEL-2 melanoma, 86.3%; with EKVX NSCLC, 65.3%; in the assay on SN12C renal it was 93.6%. Further, the growth in the assay on UO-31 renal was 56.2%; in the assay with TK-10 renal, 78.7%; with ACHN renal, 89.7%; in the assay on CAKI-1 renal, 72.6%; with A498 renal, 103%; in the assay on CCRF-CEM leukemia, 49.8%. Further, the growth with MOLT-4 leukemia is 50.9%.

As to `CN(Cc1ccccc1)c1nc(Cl)c(C2CC(c3ccc(Cl)cc3)=NN2c2cc(Cl)cc(Cl)c2)s1` (centres undefined), the growth is 98.8% with HCT-15 colon; 90.4% with SNB-75 CNS; 108% with SNB-19 CNS; 109% in the assay on U251 CNS; 92.5% in the assay on PC-3 prostate; 107% with SK-MEL-5 melanoma. For the same compound, the growth in the assay with UACC-62 melanoma is 98.1%; in the assay with LOX IMVI melanoma it was 97.8%; with SK-MEL-28 melanoma, 112%; in the assay with SK-MEL-2 melanoma, 104%; in the assay with EKVX NSCLC, 94.4%; in the assay with SN12C renal, 106%. In addition, the growth was 96.9% in the assay on UO-31 renal; 117% in the assay with TK-10 renal; 102% in the assay on ACHN renal; 84.4% in the assay on CAKI-1 renal; 111% in the assay with A498 renal; 95.1% in the assay with CCRF-CEM leukemia. Besides, in the assay with MOLT-4 leukemia, the growth was 110%.

On to `CN(C)CC1C(=O)O[C@H]2[C@H]1CC/C(COC(=O)NCc1ccc(Cn3c(=O)sn(CCCI)c3=O)cc1)=C\CC[C@@]1(C)O[C@@H]21` (some centres undefined), for which the growth in the assay on HCT-15 colon is 5.27% (active); with SNB-75 CNS it was 71.8%; in the assay on SNB-19 CNS, 89.9%; with U251 CNS it was 84.7%; in the assay on PC-3 prostate, 66.5%; in the assay on SK-MEL-5 melanoma, 64.2%. For the same compound, the growth in the assay with UACC-62 melanoma is 15.9%; in the assay on SK-MEL-28 melanoma, -80.3% (active); in the assay with SK-MEL-2 melanoma, 63.3%; in the assay with EKVX NSCLC, 89.7%; with SN12C renal, 18.9%; with UO-31 renal, 1.41% (active). Further, the growth in the assay on TK-10 renal was -63.3% (active); in the assay on ACHN renal it was -48.8% (active); with CAKI-1 renal it was -63.8% (active); with A498 renal, 105%; with CCRF-CEM leukemia it was -10.1% (active); in the assay on MOLT-4 leukemia, -1.36% (active).

Regarding `CCOC(=O)c1c2c(n3ccc(NC(=O)CCN4CCCC4)cc13)C(=O)c1ncccc1C2=O`, the growth in the assay on HCT-15 colon was -78.1% (active); in the assay on SNB-75 CNS, -97.5% (active); in the assay on SNB-19 CNS, -55.4% (active); in the assay on U251 CNS, -88.5% (active); in the assay with PC-3 prostate, -11.7% (active); in the assay on SK-MEL-5 melanoma, 68.6%. Further, the growth in the assay on UACC-62 melanoma is -12.4% (active); in the assay on LOX IMVI melanoma it was -73% (active); with SK-MEL-28 melanoma, 96.4%; in the assay with SK-MEL-2 melanoma, 93.9%; in the assay on EKVX NSCLC, -49.2% (active); in the assay with SN12C renal, -63.5% (active). Besides, the growth was 16.9% in the assay with UO-31 renal; -92.2% (active) in the assay on TK-10 renal; 13.6% in the assay on ACHN renal; 9.9% (active) in the assay with CAKI-1 renal; 46.3% in the assay on A498 renal; -36.4% (active) in the assay with CCRF-CEM leukemia. Further, in the assay with MOLT-4 leukemia, the growth was -23% (active).

For `CNC(=O)c1cc(Oc2cccc3nc(NC(=O)Nc4ccc(F)cc4F)ccc23)ccn1`, the growth in the assay on HCT-15 colon is 18.1%; in the assay with SNB-75 CNS it was -64.4% (active); in the assay with SNB-19 CNS, 54.8%; with U251 CNS, 14.9%; in the assay on PC-3 prostate, 38.5%; in the assay with SK-MEL-5 melanoma, 22.7%. In addition, the growth is 52.5% in the assay with UACC-62 melanoma; 30.8% in the assay on SK-MEL-28 melanoma; 71% in the assay with SK-MEL-2 melanoma; -0.932% (active) with EKVX NSCLC; 10.6% with SN12C renal; 10.4% in the assay on UO-31 renal. Besides, the growth was -37.7% (active) in the assay on TK-10 renal; 33.6% in the assay with ACHN renal; 72.7% in the assay with CAKI-1 renal; 68.1% with A498 renal; 49.7% in the assay with CCRF-CEM leukemia; 53.6% in the assay with MOLT-4 leukemia.

Take `c1ccc(-c2nc(N3CCNCC3)c3oc(-c4ccccc4)nc3n2)cc1`: the growth is -75.6% (active) in the assay with HCT-15 colon; -27.9% (active) in the assay with SNB-19 CNS; -57% (active) with U251 CNS; -27.9% (active) in the assay on PC-3 prostate; -93.3% (active) with SK-MEL-5 melanoma; -82% (active) in the assay with UACC-62 melanoma. Besides, the growth with LOX IMVI melanoma is -81.9% (active); in the assay with SK-MEL-28 melanoma, -95% (active); in the assay with SK-MEL-2 melanoma, -34.1% (active); in the assay with EKVX NSCLC, -68.4% (active); with SN12C renal, -82.1% (active); in the assay with UO-31 renal, -99.8% (active). In addition, the growth in the assay with TK-10 renal was -71.3% (active); with ACHN renal it was -100% (active); in the assay on CAKI-1 renal, -94% (active); in the assay with A498 renal, 88.2%; with CCRF-CEM leukemia it was -31.1% (active); in the assay with MOLT-4 leukemia, -24.9% (active).

As for `C=C(C[n+]1ccccc1)[C@@H]1CC[C@]2(C(=O)OC)CC[C@]3(C)[C@H](CC[C@@H]4[C@@]5(C)CCC(=O)C(C)(C)[C@@H]5CC[C@]43C)[C@@H]12`, the growth in the assay on HCT-15 colon is 104%; with SNB-75 CNS it was 83.9%; in the assay with SNB-19 CNS, 73.8%; in the assay with U251 CNS, 82.8%; with PC-3 prostate, 68%; with SK-MEL-5 melanoma, 80.2%. Further, the growth with UACC-62 melanoma was 51.8%; in the assay on LOX IMVI melanoma it was 93.7%; in the assay on SK-MEL-28 melanoma, 69%; with SK-MEL-2 melanoma, 89%; in the assay with EKVX NSCLC it was 93.4%; with SN12C renal it was 87.8%. For the same compound, the growth was 86.4% with UO-31 renal; 102% in the assay with TK-10 renal; 95.4% in the assay with ACHN renal; 83.5% with CAKI-1 renal; 88.7% in the assay with A498 renal; 82.6% in the assay with CCRF-CEM leukemia. Also, the growth with MOLT-4 leukemia is 78.9%.
